The panel holds about 83,000 compounds, 20% with a hit somewhere; the sample as a whole holds those more often.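 The endpoint reported here, percent growth, reads 100 for growth as untreated, 0 for no net growth and -100 for all cells dead.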 Activity calls are given as the source filed them. Rule for the calls: active = growth percent below 10; inactive = the rest.
Assays:
Experiment in all cases: NCI-60 one-dose screen, 48 h (100 = growth as untreated, 0 = no growth, -100 = all killed)
Details in all cases: 10 µM unless noted
[1] = system: HCT-15 colon
[2] = system: HT29 colon
[3] = system: SNB-75 CNS
[4] = system: SNB-19 CNS
[5] = system: U251 CNS
[6] = system: PC-3 prostate
[7] = system: SK-MEL-5 melanoma
[8] = system: UACC-62 melanoma
[9] = system: LOX IMVI melanoma
[10] = system: SK-MEL-28 melanoma
[11] = system: SK-MEL-2 melanoma
[12] = system: EKVX NSCLC
[13] = system: SN12C renal
[14] = system: TK-10 renal
[15] = system: ACHN renal
[16] = system: CAKI-1 renal
[17] = system: A498 renal
[18] = system: CCRF-CEM leukemia
[19] = system: MOLT-4 leukemia
[20] = system: UO-31 renal

Measured: growth

O=C1/C(=C/c2ccc(Cl)cc2)CN(C(=O)C(Cl)Cl)C/C1=C\c1ccc(Cl)cc1
active: [1] -70% | [2] -31% | [3] -84% | [4] -92% | [5] -94.3% | [6] -38.4% | [7] -89.3% | [8] -59.6% | [9] -93.1% | [10] -81.5% | [11] -15% | [12] -60% | [13] -75.7% | [14] -83.7% | [15] -100% | [16] -71% | [17] -95.8% | [18] 7% | [19] -12.5%

CCCCCCCCCCCCCCCCCCOc1ccccc1CC(=O)NCC[N+](C)(C)C
active: [5] -58.5% | [6] -33% | [14] -21.4% | [18] -5.38%
inactive: [1] 87.4% | [2] 12.5% | [3] 22.9% | [4] 12.5% | [7] 63.7% | [8] 42% | [9] 33.4% | [10] 80.1% | [11] 68.8% | [12] 89.3% | [20] 80.2% | [15] 78.3% | [16] 18.7% | [17] 65.6% | [19] 17.1%

Cc1c(C(C)(C)O)cn2ncnc(Oc3ccc(NC(=O)Nc4ccc(Cl)c(C(F)(F)F)c4)c(F)c3)c12
inactive: [1] 55.5% | [2] 61.1% | [3] 36.5% | [4] 53.2% | [5] 47% | [6] 39.2% | [7] 61.4% | [8] 72% | [9] 59.7% | [10] 71.3% | [11] 94.7% | [12] 56.3% | [20] 69.9% | [14] 85.1% | [15] 39.5% | [16] 47.9% | [17] 29.5% | [18] 29.2% | [19] 32.2%

Cc1nc([P+](c2ccccc2)(c2ccccc2)c2ccccc2)c(N2CCCCC2)o1
inactive: [1] 103% | [2] 14.1% | [3] 37.9% | [4] 18.7% | [5] 16.6% | [6] 15.3% | [8] 25.3% | [9] 24.5% | [10] 34.3% | [11] 41.2% | [12] 63.4% | [13] 35% | [14] 53.6% | [16] 78% | [17] 34.6% | [18] 21.2% | [19] 28.8%
active: [7] -32.3%

CC1(C)CC[C@]23CC[C@]4(C)[C@H](CC[C@@H]5[C@@]6(C)C/C(=C/O)C(=O)C(C)(C)[C@@H]6CC[C@]54C)[C@H]2[C@H]1OC3
inactive: [1] 110% | [2] 100% | [3] 104% | [4] 98% | [5] 105% | [6] 86.1% | [7] 101% | [8] 93% | [9] 90.8% | [10] 107% | [11] 108% | [12] 98.4% | [13] 99.2% | [14] 113% | [16] 91.1% | [17] 105% | [18] 99.5% | [19] 97.7%

Cc1nc(N/N=C/c2cn(-c3ccccc3)nc2-c2cc3ccccc3oc2=O)sc1N=Nc1ccccc1
inactive: [1] 56.1% | [2] 85.2% | [3] 50.4% | [4] 91.9% | [5] 93.1% | [6] 85.8% | [7] 93.3% | [8] 71% | [9] 89.5% | [10] 87.6% | [11] 93.7% | [12] 102% | [13] 97.6% | [14] 106% | [15] 98% | [16] 69.7% | [17] 77% | [18] 94.3% | [19] 85.1%

COc1ccc(C/C(C)=C(\c2ccc(Cl)cc2)c2ccc(OCCN3CCCC3)cc2)cc1
inactive: [1] 40.2% | [2] 19.6% | [3] 88.5% | [4] 92.1% | [5] 61.1% | [6] 77.8% | [7] 89.7% | [8] 90.8% | [9] 82.9% | [10] 91.4% | [11] 96.8% | [12] 96.7% | [20] 66.3% | [14] 87.6% | [15] 94.8% | [16] 83.4% | [17] 110% | [18] 57.2% | [19] 44.6%

Ic1ccc(Nc2nc3nonc3nc2Nc2ccc(I)cc2)cc1
inactive: [3] 24.7% | [4] 22.4% | [10] 12.2%
active: [1] -11.5% | [2] 0.391% | [5] 6.94% | [6] 4.36% | [7] -81.2% | [8] -28.2% | [9] -3.56% | [11] -55.2% | [12] 4.77% | [13] 7.43% | [14] 2.2% | [15] 4.88% | [16] 7.67% | [17] -22% | [18] -1.76% | [19] -29%

O=C(Oc1ccc2c(c1)sc1nc(-c3ccccc3)[nH]c(=O)c12)C(F)(F)F
inactive: [1] 22.2% | [2] 75.6% | [3] 10.7% | [4] 45.6% | [5] 28.9% | [6] 43.1% | [7] 11.6% | [8] 11.3% | [9] 18.8% | [10] 36% | [11] 26.6% | [12] 58.8% | [13] 32% | [14] 61.7% | [15] 29% | [16] 19.3% | [17] 23.6% | [18] 21.9% | [19] 13.5%

CCCCC#Cc1c(I)n(C2OC(CO[Si](C)(C)C(C)(C)C)C3OC(C)(C)OC32)c(=O)n(C(=O)c2ccccc2)c1=O (stereo not drawn)
inactive: [3] 93.3% | [4] 72.3% | [6] 43% | [7] 78.7% | [8] 55.1% | [11] 43% | [12] 74.8% | [13] 57.8% | [15] 50.6% | [16] 26.9% | [17] 87.9%
active: [1] 8.46% | [2] 0.292% | [5] -33.2% | [9] -65.2% | [10] -42.9% | [14] -11.4% | [18] -7.06% | [19] 1.98%

C/C=C1/CN(CCCCC)CC[C@H]1C(=O)c1cc2ccccc2[nH]1
inactive: [1] 87% | [2] 75.7% | [3] 76.4% | [4] 96.7% | [5] 98.1% | [6] 85.8% | [7] 87.9% | [8] 95% | [9] 90.1% | [10] 111% | [11] 118% | [12] 94.1% | [13] 86.1% | [14] 120% | [15] 96.1% | [16] 87.6% | [17] 88.9% | [18] 96.8% | [19] 86.1%

COc1ccc(N/N=C/c2cn(-c3ccc(C(=O)O)cc3)nc2-c2cc3ccccc3oc2=O)cc1
inactive: [1] 30% | [2] 63.1% | [3] 82.1% | [4] 75.9% | [5] 107% | [6] 63.5% | [7] 39.5% | [8] 22.6% | [9] 25.7% | [10] 69.5% | [11] 60.3% | [12] 46.6% | [13] 89.2% | [14] 97.1% | [15] 28.6% | [16] 60.8% | [17] 125% | [18] 32.9% | [19] 34.6%

O=C(Nc1cccnc1Nc1ccccc1)c1cn(Cc2cccc(Oc3ccccc3)c2)nn1
inactive: [1] 30.5% | [2] 38.2% | [3] 47.6% | [4] 64.5% | [5] 54.4% | [6] 49.3% | [7] 26.6% | [8] 32.8% | [9] 37% | [10] 55.1% | [11] 75.6% | [12] 59.8% | [13] 56.7% | [14] 82.1% | [15] 76.6% | [16] 69.6% | [17] 45.3% | [18] 47.4% | [19] 31.1%

CC(C)n1c2ccc(Br)cc2c2c3c(c4c5ccccc5ccc4c21)C(=O)NC3=O
inactive: [1] 83.7% | [2] 70.3% | [3] 103% | [4] 102% | [5] 98% | [6] 89.8% | [7] 90.7% | [8] 101% | [9] 106% | [10] 96.5% | [11] 111% | [12] 86.1% | [20] 59.2% | [14] 91.8% | [15] 68.4% | [16] 82.5% | [17] 71.8% | [18] 90.1% | [19] 75.1%

COc1ccc(-c2cc(-c3cn(-c4cccc(Cl)c4)nc3-c3ccc(OC)cc3)on2)cc1
inactive: [1] 91.2% | [2] 93.6% | [3] 99.2% | [4] 92.7% | [5] 90.2% | [6] 86.5% | [7] 98% | [8] 94% | [9] 102% | [10] 105% | [11] 86.8% | [12] 98.8% | [20] 77.3% | [15] 101% | [16] 93.5% | [17] 78.6% | [18] 88.1% | [19] 77%
active: [14] -45.1%

Reference: PubChem BioAssay (NCI)
